Assay in all cases: DAPPL (digital affinity profiling via proximity ligation, sequencing); 10 mM Tris-HCl pH 7.5, 50 mM NaCl, 1 mM DTT, 4% glycerol, room temperature, 30 min; GST-TFs on glutathione beads, 16-mer random dsDNA library, 0.1% formaldehyde crosslink after washing; high values mean tight binding
One test has as its target T1, FEV (Homo sapiens, UniProt Q99581 1-238).
T1 sequence: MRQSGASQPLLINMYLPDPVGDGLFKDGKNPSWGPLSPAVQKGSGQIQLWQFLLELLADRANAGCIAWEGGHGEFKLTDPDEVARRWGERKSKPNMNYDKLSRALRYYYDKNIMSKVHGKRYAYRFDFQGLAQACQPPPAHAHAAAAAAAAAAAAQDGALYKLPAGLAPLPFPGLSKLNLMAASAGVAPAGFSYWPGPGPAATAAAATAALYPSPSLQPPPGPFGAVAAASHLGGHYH
The settings on record: protein: recombinant; tags: N-terminal GST; dsDNA, one strand shown. The gist of the method:
(§1)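 Binding signal is each hexamer's read frequency for a factor divided by its frequency in the tag-only sample. The factors were GST-fused human transcription factors from yeast, captured on glutathione beads, DNA-barcoded and pooled with that sample. Pools were incubated with 200 nmole of a random double-stranded 16-mer DNA library in Tris/NaCl/DTT/glycerol buffer at room temperature for 30 min, then washed, crosslinked with 0.1% formaldehyde, proximity-ligated with BsaI/T4 ligase (1 h, 37 °C), PCR-amplified and sequenced on an Illumina NextSeq500.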

For a further test, the target named is ETV5 (Homo sapiens, UniProt P41161 1-510). The settings on record: protein: recombinant; tags: N-terminal GST; dsDNA, one strand shown. The gist of the method:
as §1

For another test, the target named is HSF1 (Homo sapiens, UniProt Q00613 1-529). The conditions noted are these: protein: recombinant; tags: N-terminal GST; chain copies: 3; dsDNA, one strand shown. In outline: as §1
Chain of HSF1 (Q00613 whole entry): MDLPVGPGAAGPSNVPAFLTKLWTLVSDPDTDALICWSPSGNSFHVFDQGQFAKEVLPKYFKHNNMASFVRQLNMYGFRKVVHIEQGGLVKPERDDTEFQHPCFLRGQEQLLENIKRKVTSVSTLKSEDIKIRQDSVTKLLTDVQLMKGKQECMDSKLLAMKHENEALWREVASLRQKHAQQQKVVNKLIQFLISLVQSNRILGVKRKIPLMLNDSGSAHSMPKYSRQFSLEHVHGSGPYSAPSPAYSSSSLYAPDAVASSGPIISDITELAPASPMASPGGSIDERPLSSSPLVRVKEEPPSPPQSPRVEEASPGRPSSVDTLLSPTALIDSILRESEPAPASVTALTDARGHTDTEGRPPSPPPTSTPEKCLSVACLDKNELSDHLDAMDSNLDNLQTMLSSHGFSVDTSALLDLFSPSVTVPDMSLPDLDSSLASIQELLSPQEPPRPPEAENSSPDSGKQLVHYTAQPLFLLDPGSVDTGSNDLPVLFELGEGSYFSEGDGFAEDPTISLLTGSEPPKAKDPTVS
The target of another test is T2, SPIC (Homo sapiens, UniProt Q8N5J4 1-248).
T2 sequence: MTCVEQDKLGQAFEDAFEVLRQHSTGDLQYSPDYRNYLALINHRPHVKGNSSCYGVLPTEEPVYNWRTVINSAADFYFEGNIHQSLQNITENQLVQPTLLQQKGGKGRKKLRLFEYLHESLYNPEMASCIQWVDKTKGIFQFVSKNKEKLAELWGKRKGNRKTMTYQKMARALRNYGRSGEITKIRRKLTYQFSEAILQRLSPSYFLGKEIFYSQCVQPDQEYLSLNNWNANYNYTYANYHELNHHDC
The conditions noted are these: protein: recombinant; tags: N-terminal GST; dsDNA, one strand shown. In outline: as §1

Another test deals with ELF4 (Homo sapiens, UniProt Q99607 1-663). The conditions noted are these: protein: recombinant; tags: N-terminal GST; dsDNA, one strand shown. The gist of the method:
as §1

For the next test, the target named is T3, ELK4 (Homo sapiens, UniProt P28324-2 1-405).
T3 sequence: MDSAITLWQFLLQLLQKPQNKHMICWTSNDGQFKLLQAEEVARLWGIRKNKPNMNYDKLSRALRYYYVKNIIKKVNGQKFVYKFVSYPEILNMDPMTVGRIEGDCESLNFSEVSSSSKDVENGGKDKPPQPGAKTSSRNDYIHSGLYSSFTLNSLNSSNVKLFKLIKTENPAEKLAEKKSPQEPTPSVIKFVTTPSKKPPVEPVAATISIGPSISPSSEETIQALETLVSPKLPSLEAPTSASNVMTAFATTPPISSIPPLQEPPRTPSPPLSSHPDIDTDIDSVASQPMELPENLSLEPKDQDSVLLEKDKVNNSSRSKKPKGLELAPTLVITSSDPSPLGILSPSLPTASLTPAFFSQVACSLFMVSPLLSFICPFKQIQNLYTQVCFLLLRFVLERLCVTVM
The conditions noted are these: protein: recombinant; tags: N-terminal GST; dsDNA, one strand shown. In outline:
as §1

For another test, the target named is T4, ETV2 (Homo sapiens, UniProt O00321 1-342).
T4 sequence: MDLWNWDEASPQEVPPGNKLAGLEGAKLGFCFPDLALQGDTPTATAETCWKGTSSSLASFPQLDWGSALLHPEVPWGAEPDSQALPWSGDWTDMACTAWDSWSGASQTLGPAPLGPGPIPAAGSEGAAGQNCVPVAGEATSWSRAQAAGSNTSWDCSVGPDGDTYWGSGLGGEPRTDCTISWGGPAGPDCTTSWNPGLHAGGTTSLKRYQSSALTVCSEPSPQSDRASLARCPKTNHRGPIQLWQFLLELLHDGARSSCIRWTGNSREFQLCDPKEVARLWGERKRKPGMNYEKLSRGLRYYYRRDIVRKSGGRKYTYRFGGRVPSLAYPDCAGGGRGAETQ
The settings on record: protein: recombinant; tags: N-terminal GST; dsDNA, one strand shown. The gist of the method:
as §1

The target of the next test is T5, ELF3 (Homo sapiens, UniProt P78545 1-371).
T5 sequence: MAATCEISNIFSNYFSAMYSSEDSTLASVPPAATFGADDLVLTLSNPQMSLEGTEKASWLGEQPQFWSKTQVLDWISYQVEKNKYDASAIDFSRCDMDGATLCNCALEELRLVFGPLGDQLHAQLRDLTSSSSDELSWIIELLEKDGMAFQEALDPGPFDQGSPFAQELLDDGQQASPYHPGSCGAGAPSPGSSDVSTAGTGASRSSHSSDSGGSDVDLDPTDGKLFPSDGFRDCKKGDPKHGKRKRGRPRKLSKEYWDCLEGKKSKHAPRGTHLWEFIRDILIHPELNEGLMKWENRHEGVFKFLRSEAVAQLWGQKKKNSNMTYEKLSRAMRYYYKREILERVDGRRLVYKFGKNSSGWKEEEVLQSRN
The conditions noted are these: protein: recombinant; tags: N-terminal GST; dsDNA, one strand shown. The gist of the method: as §1

In a further test the target is CRX (Homo sapiens, UniProt O43186 1-299). The settings on record: protein: recombinant; tags: N-terminal GST; dsDNA, one strand shown. In outline: as §1
Chain of CRX (O43186 whole entry): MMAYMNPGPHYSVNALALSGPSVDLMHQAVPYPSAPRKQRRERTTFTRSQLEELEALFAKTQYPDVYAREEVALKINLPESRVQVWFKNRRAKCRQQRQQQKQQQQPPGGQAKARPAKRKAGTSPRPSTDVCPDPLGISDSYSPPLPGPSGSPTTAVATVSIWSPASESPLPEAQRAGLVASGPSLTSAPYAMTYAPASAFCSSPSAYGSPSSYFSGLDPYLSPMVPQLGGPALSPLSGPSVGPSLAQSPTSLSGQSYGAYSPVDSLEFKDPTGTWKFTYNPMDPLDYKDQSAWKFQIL
The next test has as its target ETV1 (Homo sapiens, UniProt P50549 1-477). The conditions noted are these: protein: recombinant; tags: N-terminal GST; dsDNA, one strand shown. In outline:
as §1

A further test has as its target T6, ERF (Homo sapiens, UniProt P50548 1-548).
T6 sequence: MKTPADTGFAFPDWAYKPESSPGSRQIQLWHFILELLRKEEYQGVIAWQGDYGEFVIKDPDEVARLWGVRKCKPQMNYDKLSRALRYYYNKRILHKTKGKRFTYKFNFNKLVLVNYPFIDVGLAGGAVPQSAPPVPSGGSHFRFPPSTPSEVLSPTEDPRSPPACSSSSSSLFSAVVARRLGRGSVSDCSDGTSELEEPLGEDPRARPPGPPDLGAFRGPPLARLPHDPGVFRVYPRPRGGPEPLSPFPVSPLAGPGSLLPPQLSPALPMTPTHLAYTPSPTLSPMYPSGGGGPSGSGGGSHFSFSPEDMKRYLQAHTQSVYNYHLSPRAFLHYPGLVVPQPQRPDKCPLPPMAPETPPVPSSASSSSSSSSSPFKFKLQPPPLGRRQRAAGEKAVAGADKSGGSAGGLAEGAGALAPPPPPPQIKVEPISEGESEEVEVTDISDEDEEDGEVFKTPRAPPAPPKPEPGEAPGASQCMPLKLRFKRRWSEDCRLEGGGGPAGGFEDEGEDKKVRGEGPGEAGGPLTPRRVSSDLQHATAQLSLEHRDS
The conditions noted are these: protein: recombinant; tags: N-terminal GST; dsDNA, one strand shown. The gist of the method: as §1

The target in a further test is T7, ETV3L (Homo sapiens, UniProt Q6ZN32 1-361).
T7 sequence: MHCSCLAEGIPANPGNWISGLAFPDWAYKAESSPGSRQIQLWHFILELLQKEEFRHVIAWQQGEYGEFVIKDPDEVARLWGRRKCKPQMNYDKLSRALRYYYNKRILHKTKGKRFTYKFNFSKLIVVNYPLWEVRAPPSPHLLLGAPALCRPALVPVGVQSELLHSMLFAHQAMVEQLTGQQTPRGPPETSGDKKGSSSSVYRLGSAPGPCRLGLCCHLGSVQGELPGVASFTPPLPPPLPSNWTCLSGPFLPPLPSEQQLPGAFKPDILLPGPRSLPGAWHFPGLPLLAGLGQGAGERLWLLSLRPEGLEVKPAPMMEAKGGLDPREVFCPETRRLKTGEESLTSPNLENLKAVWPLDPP
The conditions noted are these: protein: recombinant; tags: N-terminal GST; dsDNA, one strand shown. In outline:
as §1

A further test addresses T8, ETS2 (Homo sapiens, UniProt P15036 1-469).
T8 sequence: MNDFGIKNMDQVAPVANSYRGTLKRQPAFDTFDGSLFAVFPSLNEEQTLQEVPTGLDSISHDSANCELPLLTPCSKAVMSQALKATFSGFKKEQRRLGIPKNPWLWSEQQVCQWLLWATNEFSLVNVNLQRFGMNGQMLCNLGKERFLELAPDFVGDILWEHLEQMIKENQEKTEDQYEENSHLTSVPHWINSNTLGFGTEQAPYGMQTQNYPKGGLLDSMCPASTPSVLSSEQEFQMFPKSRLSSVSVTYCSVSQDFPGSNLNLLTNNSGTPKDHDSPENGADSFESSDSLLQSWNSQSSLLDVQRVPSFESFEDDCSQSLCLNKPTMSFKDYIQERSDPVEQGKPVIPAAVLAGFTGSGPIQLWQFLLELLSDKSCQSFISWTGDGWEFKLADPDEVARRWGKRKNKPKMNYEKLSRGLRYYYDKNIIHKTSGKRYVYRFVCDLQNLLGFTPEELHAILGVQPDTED
The conditions noted are these: protein: recombinant; tags: N-terminal GST; dsDNA, one strand shown. In outline:
as §1

The next test deals with T9, SPDEF (Homo sapiens, UniProt O95238 1-335).
T9 sequence: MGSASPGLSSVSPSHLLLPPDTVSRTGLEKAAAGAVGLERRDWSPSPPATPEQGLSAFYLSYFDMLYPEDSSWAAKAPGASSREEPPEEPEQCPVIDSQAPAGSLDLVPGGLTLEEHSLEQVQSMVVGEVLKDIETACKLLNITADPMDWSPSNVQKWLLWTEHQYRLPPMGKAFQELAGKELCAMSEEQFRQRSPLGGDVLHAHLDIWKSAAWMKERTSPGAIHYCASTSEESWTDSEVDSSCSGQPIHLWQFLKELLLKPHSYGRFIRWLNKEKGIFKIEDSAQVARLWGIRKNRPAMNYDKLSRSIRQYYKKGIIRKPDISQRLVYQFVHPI
The settings on record: protein: recombinant; tags: N-terminal GST; dsDNA, one strand shown. In outline:
as §1

Another test deals with T10, ETV7 (Homo sapiens, UniProt Q9Y603 1-341).
T10 sequence: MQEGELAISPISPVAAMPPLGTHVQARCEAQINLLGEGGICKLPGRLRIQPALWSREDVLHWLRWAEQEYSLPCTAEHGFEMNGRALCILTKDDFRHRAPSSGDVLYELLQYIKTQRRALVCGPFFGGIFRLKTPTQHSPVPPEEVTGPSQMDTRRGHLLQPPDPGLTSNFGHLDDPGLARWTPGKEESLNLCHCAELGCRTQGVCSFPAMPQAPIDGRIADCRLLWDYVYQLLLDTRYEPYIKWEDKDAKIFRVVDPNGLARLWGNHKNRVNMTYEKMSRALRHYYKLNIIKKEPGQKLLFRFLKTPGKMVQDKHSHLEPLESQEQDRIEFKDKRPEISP
The settings on record: protein: recombinant; tags: N-terminal GST; dsDNA, one strand shown. The gist of the method:
as §1

For a further test, the target named is T11, ELF5 (Homo sapiens, UniProt Q9UKW6-2 1-255).
T11 sequence: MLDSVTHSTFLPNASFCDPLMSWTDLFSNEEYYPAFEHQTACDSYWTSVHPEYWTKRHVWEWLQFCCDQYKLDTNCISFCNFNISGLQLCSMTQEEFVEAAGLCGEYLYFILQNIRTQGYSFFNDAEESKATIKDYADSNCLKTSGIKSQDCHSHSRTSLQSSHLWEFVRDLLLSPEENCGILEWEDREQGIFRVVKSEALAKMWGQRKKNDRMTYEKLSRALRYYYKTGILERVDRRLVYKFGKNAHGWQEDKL
The conditions noted are these: protein: recombinant; tags: N-terminal GST; dsDNA, one strand shown. In outline: as §1

The target in another test is T12, ETV3 (Homo sapiens, UniProt P41162-2 1-143).
T12 sequence: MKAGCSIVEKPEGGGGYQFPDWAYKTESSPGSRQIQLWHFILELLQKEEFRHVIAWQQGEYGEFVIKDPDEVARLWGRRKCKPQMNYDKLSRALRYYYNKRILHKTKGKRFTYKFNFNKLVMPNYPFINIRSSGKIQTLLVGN
The conditions noted are these: protein: recombinant; tags: N-terminal GST; dsDNA, one strand shown. The gist of the method:
as §1

The target in another test is ETV6 (Homo sapiens, UniProt P41212 1-452). The conditions noted are these: protein: recombinant; tags: N-terminal GST; dsDNA, one strand shown. The gist of the method: as §1
Chain of ETV6 (P41212 whole entry): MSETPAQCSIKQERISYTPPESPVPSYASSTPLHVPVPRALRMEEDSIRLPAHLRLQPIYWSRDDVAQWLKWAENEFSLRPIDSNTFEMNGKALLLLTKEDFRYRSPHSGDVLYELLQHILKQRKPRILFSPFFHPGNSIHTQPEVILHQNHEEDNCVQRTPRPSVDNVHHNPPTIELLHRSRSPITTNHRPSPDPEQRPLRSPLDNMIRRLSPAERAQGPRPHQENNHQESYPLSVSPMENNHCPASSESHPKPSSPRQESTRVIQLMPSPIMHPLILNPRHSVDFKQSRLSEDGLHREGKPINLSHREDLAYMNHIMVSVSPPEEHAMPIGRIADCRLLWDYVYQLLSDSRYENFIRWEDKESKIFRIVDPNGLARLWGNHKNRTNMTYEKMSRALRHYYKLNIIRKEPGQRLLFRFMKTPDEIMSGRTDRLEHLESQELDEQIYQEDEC

Chain of ELF4 (Q99607 whole entry): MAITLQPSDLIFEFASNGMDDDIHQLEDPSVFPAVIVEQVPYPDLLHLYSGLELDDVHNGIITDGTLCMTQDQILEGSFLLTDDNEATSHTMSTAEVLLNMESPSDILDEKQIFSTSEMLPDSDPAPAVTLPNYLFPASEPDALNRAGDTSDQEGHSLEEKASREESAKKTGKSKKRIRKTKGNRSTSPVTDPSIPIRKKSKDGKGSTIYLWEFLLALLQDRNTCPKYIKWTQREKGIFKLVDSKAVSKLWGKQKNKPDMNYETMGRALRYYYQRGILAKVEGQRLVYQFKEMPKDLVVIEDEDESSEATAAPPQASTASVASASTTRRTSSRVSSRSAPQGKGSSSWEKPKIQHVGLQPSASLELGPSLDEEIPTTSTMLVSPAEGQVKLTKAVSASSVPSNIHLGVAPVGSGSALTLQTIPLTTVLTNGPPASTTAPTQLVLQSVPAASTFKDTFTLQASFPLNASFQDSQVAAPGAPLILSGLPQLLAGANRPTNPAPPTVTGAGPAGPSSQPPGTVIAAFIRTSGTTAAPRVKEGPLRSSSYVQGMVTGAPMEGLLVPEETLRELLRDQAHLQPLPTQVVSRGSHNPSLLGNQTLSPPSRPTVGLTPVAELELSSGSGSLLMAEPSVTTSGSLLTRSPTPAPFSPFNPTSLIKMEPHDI
Chain of ETV5 (P41161 whole entry): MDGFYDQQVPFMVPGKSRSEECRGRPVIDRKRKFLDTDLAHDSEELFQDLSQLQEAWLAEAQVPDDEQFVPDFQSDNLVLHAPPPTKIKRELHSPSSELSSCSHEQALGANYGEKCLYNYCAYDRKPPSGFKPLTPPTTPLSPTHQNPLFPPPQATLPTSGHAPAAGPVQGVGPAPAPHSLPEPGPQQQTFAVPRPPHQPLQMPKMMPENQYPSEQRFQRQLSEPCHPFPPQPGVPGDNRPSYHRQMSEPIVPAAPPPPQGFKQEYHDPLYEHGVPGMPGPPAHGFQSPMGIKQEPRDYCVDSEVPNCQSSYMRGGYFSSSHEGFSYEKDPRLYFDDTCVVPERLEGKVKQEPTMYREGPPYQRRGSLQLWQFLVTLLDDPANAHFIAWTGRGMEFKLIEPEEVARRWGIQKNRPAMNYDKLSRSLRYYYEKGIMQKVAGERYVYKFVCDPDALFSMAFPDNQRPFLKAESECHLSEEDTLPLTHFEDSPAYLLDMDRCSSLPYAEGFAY
Chain of ETV1 (P50549 whole entry): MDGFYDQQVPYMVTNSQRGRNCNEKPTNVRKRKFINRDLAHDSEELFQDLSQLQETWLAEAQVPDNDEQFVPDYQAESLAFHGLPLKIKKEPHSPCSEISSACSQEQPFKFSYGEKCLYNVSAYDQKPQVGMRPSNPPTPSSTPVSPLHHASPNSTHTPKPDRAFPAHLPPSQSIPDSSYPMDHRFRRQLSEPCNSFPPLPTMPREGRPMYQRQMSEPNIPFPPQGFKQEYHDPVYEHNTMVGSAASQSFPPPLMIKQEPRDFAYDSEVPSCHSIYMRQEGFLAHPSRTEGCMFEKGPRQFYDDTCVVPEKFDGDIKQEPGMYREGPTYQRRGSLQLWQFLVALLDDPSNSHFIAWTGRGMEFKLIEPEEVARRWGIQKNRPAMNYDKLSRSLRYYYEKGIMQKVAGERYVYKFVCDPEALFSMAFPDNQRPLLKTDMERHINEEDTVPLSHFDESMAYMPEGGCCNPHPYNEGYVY

Take ATAAAT: the binding signal with FEV is 1.11 fold enrichment (6-mer frequency, TF over GST control); with ETV5 it was 1.22 fold enrichment (6-mer frequency, TF over GST control); in the test with HSF1 it was 1.41 fold enrichment (6-mer frequency, TF over GST control); in the test with SPIC, 1.16 fold enrichment (6-mer frequency, TF over GST control); with ELF4 it was 1.16 fold enrichment (6-mer frequency, TF over GST control); in the test with ELK4 it was 1.17 fold enrichment (6-mer frequency, TF over GST control). Moreover, the binding signal in the test with ETV2 was 1.13 fold enrichment (6-mer frequency, TF over GST control); with ELF3, 1.24 fold enrichment (6-mer frequency, TF over GST control); with CRX, 1.75 fold enrichment (6-mer frequency, TF over GST control); with ETV1, 1.13 fold enrichment (6-mer frequency, TF over GST control); with ERF it was 1.19 fold enrichment (6-mer frequency, TF over GST control); with ETV3L, 1.18 fold enrichment (6-mer frequency, TF over GST control). In addition, the binding signal was 1.19 fold enrichment (6-mer frequency, TF over GST control) with ETS2; 1.17 fold enrichment (6-mer frequency, TF over GST control) in the test with SPDEF; 1.14 fold enrichment (6-mer frequency, TF over GST control) with ETV7; 1.08 fold enrichment (6-mer frequency, TF over GST control) with ELF5; 1.19 fold enrichment (6-mer frequency, TF over GST control) with ETV3; 1.25 fold enrichment (6-mer frequency, TF over GST control) with ETV6.

For the origin of these results see PMC7862700, “An all-to-all approach to the identification of sequence-specific readers for epigenetic DNA modifications on cytosine”.
